The full ranking holds about 9,900 sequences; the median of “r (bound/input frequency ratio)” is about 0.7, and the highest 2% start at about 6.5. This is one part of a sample in which the highest values are shown more often than they occur.
B1: ENSMUSG00000028439.351|Fam219a (ssRNA)
RNA: GGGAGUUCUACAGUCCGACGAUCGCUUCGAUAUCCGCAUGCUACCCCCCACCGCAUCCCCACUGGGCUCUUUGACUCACCCUUCUAGAACAUGGGUGCCUCCUCUCUUUAGACUGCUGCCUUUGCCUCUGACUUCCUGUGGGAUUGAGAGCCAAGGGCCAGUGCCCUUGUGAGCGCACUAGUUCCGAAGCAGGCAAGGGCAUUAGGUGGUAUAUACAUAGCGGGUAGGGGUAGGAAGCUGGCAGCCUGCAGCUUCCAAGUCCAAGGAGAGCACACAGUUCCCUCCUUCCCUGCCUGGAAGUUGCUCUUGCGGUCGCACUAGUGUGGAAUUCUCGGGUGUCAAGG
B2: ENSMUSG00000061578.187|Ksr2 (ssRNA)
RNA: GGGAGUUCUACAGUCCGACGAUCGCUUCGAUAUCCGCAUGCUAUUGUGCACACUCAGCACCCCAUCUUCCAAGCCUUUCUUCAUCCCCCACCUUCUUUUGGGAAGGGGUGGCACAGAGUGAAUGGGAAGGAGAGCCCUGAGGUCACUGGUCCACAUGCCCAAAGCCAUGCCCCCCAGUGAUCAGACCUGACACAAGAGGCAAAGCUGUCCCUAAGCAGAGAAUUAGCAGGGUUAGCCAGACAGCAAAAUCCAUGUAAACAUACAAAACCACCCCCCCUUUUUGAGUGGCCCUAUUGGAUGUACCUCUUGCGGUCGCACUAGUGUGGAAUUCUCGGGUGUCAAGG
B3: ENSMUSG00000029028.28|Lrrc47 (ssRNA)
RNA: GGGAGUUCUACAGUCCGACGAUCGCUUCGAUAUCCGCAUGCUAUCUGUGUGGGUGUGGGUGUGCUAUAGGUAUCUGUGGGUGUGCUGUAGGUGUCUGUGUGGGUGUGCUGUAGGUGUCUGUGUAGGUGUGGGUGUGCUGUAGGUGUCUGUGUGGGUGUGCUAGGUGUCUGUAUAGGUGUGGGUGUGCUGUAGAUGUCUGUGUAGGUAUGGGUGUGCUGUAGAUCUUUGUAGGUGUAGGUAUGCUGUAGGUAUCUGGGUGUGGGUAUGCUGUAGAUGUCUGUGUAGGUGUGGAUAUGCUGUAGGCUCUUGCGGUCGCACUAGUGUGGAAUUCUCGGGUGUCAAGG
B4: ENSMUSG00000029028.68|Lrrc47 (ssRNA)
RNA: GGGAGUUCUACAGUCCGACGAUCGCUUCGAUAUCCGCAUGCUAAGGUGUGGAUAUGCUGUAGGUAUCUGGGUGUGCUGUAGGUGUCUGUGUGGGUGUGGGUGUGCUGUGGGUGUCUGUGUGGGUGUGCUGUAGGUGUCUGUAGGUGUGGGUAUGCUGCAGGUGUGGGUGUGCUGUAGAUCUCUAUAGGUGUGGGUGUGCUGUAGGGGUCUGUGUGGGUAUAGGUGUGGGUGUGCUGUAGAUUCUGUGUAACUGGUUCUUUGCUGUUUCUCUGGGUGUUUUAAGGUGUCUGCUUUUGUCCAGGUCUCUUGCGGUCGCACUAGUGUGGAAUUCUCGGGUGUCAAGG
B5: ENSMUSG00000029028.67|Lrrc47 (ssRNA)
RNA: GGGAGUUCUACAGUCCGACGAUCGCUUCGAUAUCCGCAUGCUACUGUGUAGGUGUGGAUAUGCUGUAGGUAUCUGGGUGUGCUGUAGGUGUCUGUGUGGGUGUGGGUGUGCUGUGGGUGUCUGUGUGGGUGUGCUGUAGGUGUCUGUAGGUGUGGGUAUGCUGCAGGUGUGGGUGUGCUGUAGAUCUCUAUAGGUGUGGGUGUGCUGUAGGGGUCUGUGUGGGUAUAGGUGUGGGUGUGCUGUAGAUUCUGUGUAACUGGUUCUUUGCUGUUUCUCUGGGUGUUUUAAGGUGUCUGCUUUUGUCUCUUGCGGUCGCACUAGUGUGGAAUUCUCGGGUGUCAAGG
B6: ENSMUSG00000029028.21|Lrrc47 (ssRNA)
RNA: GGGAGUUCUACAGUCCGACGAUCGCUUCGAUAUCCGCAUGCUAUGUGCUGUAGGUGUCUGUGUGGGUGUGGGUGUGCUGUAGGUGUCUGUGUGGGUGUGGGUGUGCUAUAGGUAUCUGUGGGUGUGCUGUAGGUGUCUGUGUGGGUGUGCUGUAGGUGUCUGUGUAGGUGUGGGUGUGCUGUAGGUGUCUGUGUGGGUGUGCUAGGUGUCUGUAUAGGUGUGGGUGUGCUGUAGAUGUCUGUGUAGGUAUGGGUGUGCUGUAGAUCUUUGUAGGUGUAGGUAUGCUGUAGGUAUCUGGGUGUGCUCUUGCGGUCGCACUAGUGUGGAAUUCUCGGGUGUCAAGG
B7: ENSMUSG00000029028.38|Lrrc47 (ssRNA)
RNA: GGGAGUUCUACAGUCCGACGAUCGCUUCGAUAUCCGCAUGCUAUGUGCUGUAGGUGUCUGUGUAGGUGUGGGUGUGCUGUAGGUGUCUGUGUGGGUGUGCUAGGUGUCUGUAUAGGUGUGGGUGUGCUGUAGAUGUCUGUGUAGGUAUGGGUGUGCUGUAGAUCUUUGUAGGUGUAGGUAUGCUGUAGGUAUCUGGGUGUGGGUAUGCUGUAGAUGUCUGUGUAGGUGUGGAUAUGCUGUAGGUAUCUGGGUGUGCUGUAGGUGUCUGUGUGGGUGUGGGUGUGCUGUGGGUGUCUGUGUGGGCUCUUGCGGUCGCACUAGUGUGGAAUUCUCGGGUGUCAAGG
B8: ENSMUSG00000029028.20|Lrrc47 (ssRNA)
RNA: GGGAGUUCUACAGUCCGACGAUCGCUUCGAUAUCCGCAUGCUAUGUGGGUGUGCUGUAGGUGUCUGUGUGGGUGUGGGUGUGCUGUAGGUGUCUGUGUGGGUGUGGGUGUGCUAUAGGUAUCUGUGGGUGUGCUGUAGGUGUCUGUGUGGGUGUGCUGUAGGUGUCUGUGUAGGUGUGGGUGUGCUGUAGGUGUCUGUGUGGGUGUGCUAGGUGUCUGUAUAGGUGUGGGUGUGCUGUAGAUGUCUGUGUAGGUAUGGGUGUGCUGUAGAUCUUUGUAGGUGUAGGUAUGCUGUAGGUAUCUGCUCUUGCGGUCGCACUAGUGUGGAAUUCUCGGGUGUCAAGG
B9: ENSMUSG00000029028.66|Lrrc47 (ssRNA)
RNA: GGGAGUUCUACAGUCCGACGAUCGCUUCGAUAUCCGCAUGCUAAGAUGUCUGUGUAGGUGUGGAUAUGCUGUAGGUAUCUGGGUGUGCUGUAGGUGUCUGUGUGGGUGUGGGUGUGCUGUGGGUGUCUGUGUGGGUGUGCUGUAGGUGUCUGUAGGUGUGGGUAUGCUGCAGGUGUGGGUGUGCUGUAGAUCUCUAUAGGUGUGGGUGUGCUGUAGGGGUCUGUGUGGGUAUAGGUGUGGGUGUGCUGUAGAUUCUGUGUAACUGGUUCUUUGCUGUUUCUCUGGGUGUUUUAAGGUGUCUGCCUCUUGCGGUCGCACUAGUGUGGAAUUCUCGGGUGUCAAGG
B10: ENSMUSG00000029028.19|Lrrc47 (ssRNA)
RNA: GGGAGUUCUACAGUCCGACGAUCGCUUCGAUAUCCGCAUGCUAUGUAGGUGUGGGUGUGCUGUAGGUGUCUGUGUGGGUGUGGGUGUGCUGUAGGUGUCUGUGUGGGUGUGGGUGUGCUAUAGGUAUCUGUGGGUGUGCUGUAGGUGUCUGUGUGGGUGUGCUGUAGGUGUCUGUGUAGGUGUGGGUGUGCUGUAGGUGUCUGUGUGGGUGUGCUAGGUGUCUGUAUAGGUGUGGGUGUGCUGUAGAUGUCUGUGUAGGUAUGGGUGUGCUGUAGAUCUUUGUAGGUGUAGGUAUGCUGUAGGCUCUUGCGGUCGCACUAGUGUGGAAUUCUCGGGUGUCAAGG
B11: ENSMUSG00000029028.44|Lrrc47 (ssRNA)
RNA: GGGAGUUCUACAGUCCGACGAUCGCUUCGAUAUCCGCAUGCUAUAGGUGUCUGUGUGGGUGUGCUAGGUGUCUGUAUAGGUGUGGGUGUGCUGUAGAUGUCUGUGUAGGUAUGGGUGUGCUGUAGAUCUUUGUAGGUGUAGGUAUGCUGUAGGUAUCUGGGUGUGGGUAUGCUGUAGAUGUCUGUGUAGGUGUGGAUAUGCUGUAGGUAUCUGGGUGUGCUGUAGGUGUCUGUGUGGGUGUGGGUGUGCUGUGGGUGUCUGUGUGGGUGUGCUGUAGGUGUCUGUAGGUGUGGGUAUGCUGCACUCUUGCGGUCGCACUAGUGUGGAAUUCUCGGGUGUCAAGG

Biological target: TDP-43 (Homo sapiens, UniProt Q13148 1-414)
Sequence (Q13148 whole entry): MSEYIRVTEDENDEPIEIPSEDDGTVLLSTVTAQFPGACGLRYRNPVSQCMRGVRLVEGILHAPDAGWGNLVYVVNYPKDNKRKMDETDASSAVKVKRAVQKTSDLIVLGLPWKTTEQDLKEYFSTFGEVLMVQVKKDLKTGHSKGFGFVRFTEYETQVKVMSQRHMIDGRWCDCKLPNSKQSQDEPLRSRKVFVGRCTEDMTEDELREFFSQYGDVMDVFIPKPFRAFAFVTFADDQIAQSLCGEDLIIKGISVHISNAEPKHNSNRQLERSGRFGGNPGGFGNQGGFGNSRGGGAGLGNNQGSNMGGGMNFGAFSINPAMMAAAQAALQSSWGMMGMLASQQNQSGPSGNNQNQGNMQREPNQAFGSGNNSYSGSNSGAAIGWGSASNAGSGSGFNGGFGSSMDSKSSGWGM
Test: RNA Bind-n-Seq with designed 260-mer pool; 25 mM Tris-HCl, 150 mM KCl, 3 mM MgCl2, BSA (printed 500 mg/mL), 20 units/mL SUPERase IN; pH not stated; 500 nM RNA pool, 1 h, 4 C; TDP-43 5, 50, 500 nM; high values mean tight binding
Details: protein: recombinant; tags: SBP (GST cleaved off with PreScission; pGEX-GST-SBP)
How it was run: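 Streptavidin beads captured recombinant SBP-tagged TDP-43 at 5, 50 or 500 nM, and the beads were incubated for 1 h at 4 °C with 500 nM of an in vitro-transcribed pool of 260-nt 3′ UTR oligos in 25 mM Tris-HCl, 150 mM KCl, 3 mM MgCl2, BSA and SUPERase IN. After washing, bound RNA was eluted with biotin, reverse transcribed, PCR-amplified and sequenced. Binding is reported as R, the mapped-read-normalized abundance of each oligo in the bound sample divided by its abundance in the input. Two independent protein batches served as duplicates.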

Row | Binder | binding signal
1 | B1 | 0.423 R (bound/input frequency ratio)
2 | B2 | 0.56 R (bound/input frequency ratio)
3 | B3 | 6.68 R (bound/input frequency ratio)
4 | B4 | 7.46 R (bound/input frequency ratio)
5 | B5 | 6.13 R (bound/input frequency ratio)
6 | B6 | 5.32 R (bound/input frequency ratio)
7 | B7 | 5.89 R (bound/input frequency ratio)
8 | B8 | 5.01 R (bound/input frequency ratio)
9 | B9 | 4.75 R (bound/input frequency ratio)
10 | B10 | 6.81 R (bound/input frequency ratio)
11 | B11 | 6.44 R (bound/input frequency ratio)
